Data on 60 molecules can be found in PubChem BioAssay AID2732 (Emory University Molecular Libraries Screening Center, 2010).

The structures appear in SMILES notation. The campaign covered roughly 220,000 compounds. About 8,200 (3.7%) were called active.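 The calls were made as follows: active = compounds that reduced the stress-induced luciferase reporter signal by more than about 70% of percent inhibition (limit read from the data); inactive = the rest.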 The sample as a whole holds a higher share of actives than the screen did.

The nature of the experiment: inhibitors of CHOP promoter induction, primary screen, cell-based, unfolded protein response, luciferase reporter (AID 2732).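 Also: 0% = tunicamycin plus vehicle and 100% = wells without tunicamycin.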 To be noted: CHO-K1 CHOP-promoter luciferase, tunicamycin-induced, 15-18 h; at 10 µM; stronger effect = higher value.
Regarding `C/C=C(/C)C(=O)Nc1cccc(C2=NOC3(C2)C[C@@H](C(N)=O)N(C(=O)C2(C)CC2)C3)c1` (stereo not given in full), the inhibition (usually the change of the read-out against control, counted positive when it falls) is -8.38% (inactive).
Next, `Cc1c(C#N)c(NC(=O)c2ccccc2)n(Cc2ccccc2)c1C`: -4.55% (inactive).
Next, `O=C1c2cccc3cc(Br)cc(c23)C(=O)N1Nc1ccccc1`: 63.7% (inactive); `CS(=O)(=O)N(CC(=O)Nc1ccc(Cl)c(Cl)c1)C1CCCCC1`: 99.8% (active).
Next, `CC(=O)Nc1cccc(-c2cnc3ccccc3n2)c1`: -21.7% (inactive); `O=S(=O)(Cc1noc(-c2ccc(OC(F)(F)F)cc2)n1)c1ccc(F)cc1`: -5.94% (inactive).
As to `C/C(=N/NC(=O)CN1CCN(S(=O)(=O)c2ccc(Br)cc2)CC1)c1ccncc1`, the inhibition is 10.9% (inactive).
Then `CCOC(=O)c1ccc2c(c1)nc(SCC(=O)NC(C)C)n2CC`, with 76% (active); and `O=C(O)C#Cc1cccc2ccccc12`, with -1.61% (inactive).
Next, `Cc1cc(C(=O)Nc2c(C)n(C)n(-c3ccccc3)c2=O)cs1`: 23.5% (inactive); `OC(COc1ccc2c(c1)CCC2)CN1CCN(c2cccc(Cl)c2)CC1` (stereo not given): 44.8% (inactive).
Next, `O=C(NCC1COc2ccccc2O1)C1(c2ccccc2)CCCC1` (stereo not given): 17.7% (inactive).
For `CCOC(=O)C1=C(C)N=C2c3ccccc3C(=O)C2C1c1ccc(Br)cc1` (stereo not given), the inhibition is 93.1% (active).
Next, `Cn1c(=N)n(CC(O)c2cccs2)c2ccccc21` (stereo not given): 14.4% (inactive); `COc1ccc(/C=C/C(=O)Nc2ccc3c(c2)OCCO3)cc1OC`: -1% (inactive); `O=C1[C@@H]2C(Cc3ccc(O)cc3)NC3(C(=O)Nc4ccc(F)cc43)[C@@H]2C(=O)N1c1ccc(F)cc1` (stereo not given in full): 27.9% (inactive).
In the case of `CCNc1nc(SCCOc2ccccc2)nc(N(C)C)n1`, the inhibition was 90.8% (active).
Take `C=CCNC(=S)NNC(=O)c1cc(Cl)ccc1OC`: the inhibition was -7.01% (inactive).
Consider `Cc1ccc(CSc2nnc(-c3cnccn3)n2C)cc1`, for which the inhibition is -17.8% (inactive).
Then `COc1cccc(-c2nnc(NC(=O)c3ccc(S(=O)(=O)N(CC(C)C)CC(C)C)cc3)o2)c1`, with 108% (active); and `COc1ccc(CCNC(=O)CSc2nc3[nH]ncc3c(=O)n2-c2cccc(C(F)(F)F)c2)cc1OC`, with 16.4% (inactive); and `O=c1c(-c2ccccc2)coc2c(CN3CCOCC3)c(O)ccc12`, with -10.6% (inactive).
Next, `O=C(NNC(=O)c1csc(-c2cccnc2)n1)Nc1ccc(Cl)cc1`: -32.3% (inactive).
Then `CN(C)CCOc1ccc(Cl)cc1C(C)(C)C`, with -2.87% (inactive); and `Cc1ccc(-c2noc(CSc3nnc(-c4ccncc4)n3-c3ccc(F)cc3)n2)cc1`, with 35.3% (inactive).
On to `Cc1ccc(OCC(=O)Nc2nnc(-c3ccco3)s2)cc1`, for which the inhibition is 82.2% (active).
Next, `Cc1nn(-c2ccccc2)c(C)c1C(=O)OCC(=O)NC(=O)NC1CCCCC1`: 71.2% (active); `COc1cccc(OC)c1C(=O)Nc1ccc(N2CCCCC2)cc1`: 15.2% (inactive).
As for `CC1=NN(C(=O)c2ccc(Br)cc2)C(O)(c2ccccc2)C1` (stereo not given), the inhibition was 16.6% (inactive).
Next, `Cc1cc(C)cc(N(CC(=O)N2CC=C(c3ccccc3)CC2)S(=O)(=O)c2c(C)noc2C)c1`: 70% (active); `O=C(NCC1CCCO1)c1ccccc1-c1nc(-c2ccccc2Cl)no1` (stereo not given): -0.61% (inactive).
Next, `Cn1cnc(S(=O)(=O)Nc2ccc3c(c2)OCCO3)c1`: 26.2% (inactive); `Cc1ccccc1N1CCN(Cc2nc(Cc3ccccc3F)no2)CC1`: -7.61% (inactive).
Next, `Brc1ccc(-c2noc(-c3ccccc3)n2)o1`: 26.1% (inactive); `CCOC(=O)C1CCN(C(=O)Nc2ccc(C)c(Cl)c2)CC1`: 1.94% (inactive); `O=S(=O)(NCc1ccco1)c1cnc(Cl)c(Cl)c1`: -45.5% (inactive).
For the molecule `CC(C)c1cc(CN2CCOCC2)cc(C(C)C)c1O`, the inhibition was -5.16% (inactive).
As to `COc1ccc(Nc2cc(=O)n(-c3ccccc3)c3c2c(=O)n(C)c(=O)n3C)cc1`, the inhibition is 7.22% (inactive).
Take `COc1ccc2c(c1)C(=C(C#N)C#N)C(=O)N2CCc1ccccc1`: the inhibition was -16.5% (inactive).
Next, `NC(N)=Nc1nc2ccc(Br)cc2c(=O)[nH]1`: 74.1% (active); `O=c1[nH]c(CSc2ccccc2)nc2c1oc1ccccc12`: -3.37% (inactive); `CO/N=C/CC(=O)c1ccc(OC)cc1`: -19.6% (inactive).
Then `CCN(CC)c1ccc(/C=N/NC(=O)c2cnccn2)c(O)c1`, with 47.2% (inactive).
In the case of `O=C(Nc1cccc2c1N(C(=O)c1ccco1)CCC2)c1ccco1`, the inhibition was -8% (inactive).
Then `COc1ccc(C(=O)Nc2ccccc2C(=O)N/N=C/c2ccc(O)c(OC)c2)cc1`, with 88.8% (active); and `O=C(Nc1cccn(Cc2ccccc2Cl)c1=O)NC1CCCCC1`, with 26.3% (inactive).
Take `Cc1cc(C)nc(S/C=C/C(=O)c2ccccc2)n1`: the inhibition is 24.8% (inactive).
Then `CC(C)C(=O)Nc1ccc2oc(=O)ccc2c1`, with 8.38% (inactive).
Then `CCOC(=O)CSc1nccc(N(C)C)c1C#N`, with 74% (active); and `Cc1cc(C)cc(OCC(=O)O/N=C(\N)Cc2ccc([N+](=O)[O-])cc2)c1`, with 13.5% (inactive).
On to `O=C(NC(=O)c1ccccc1N1CCCCC1)Nc1ccc(Br)cc1`, for which the inhibition is -4.77% (inactive).
Then `C=C(C)C(=O)Nc1cccc(C2=NOC3(C2)C[C@H](C(N)=O)N(C(=O)C(c2ccccc2)c2ccccc2)C3)c1` (stereo not given in full), with -8.97% (inactive); and `Cc1ccc(-c2nc(SCC(=O)Nc3ccccc3OC(F)F)c3c(C)c(C(=O)O)sc3n2)cc1`, with 101% (active).
Regarding `CCOc1ccc(C2NC(=S)NC3=C2CCc2ccccc23)cc1` (stereo not given), the inhibition was -10.8% (inactive).
Then `Cc1ccc(OCC(=O)N/N=C\c2ccco2)c(C)c1`, with 12.7% (inactive).
Then `CCCCN(CCCC)CC(O)Cn1c2ccccc2c(=O)c2ccccc21` (stereo not given), with 11% (inactive); and `COc1ccc(C(=O)N/N=C2\CCS(=O)(=O)c3ccc(F)cc32)cc1OC`, with -0.83% (inactive).
Then `CC(C)=CCc1c(O)c(CC=C(C)C)c2occ(-c3ccc(O)cc3)c(=O)c2c1O`, with 104% (active); and `Cn1nccc1CNC(=O)c1ccnn1C`, with -26% (inactive).
As to `CC(C)CCNC(=O)C1CCC(CNc2c(N3CCC(C)CC3)c(=O)c2=O)CC1` (stereo not given), the inhibition is 1.09% (inactive).
